# Laboratory results published in the supplement of paper PMC6555819.
# Test system: VDR:RXRa (NR concentration 270 nM, RXRa partner concentration 90 nM)
# Assay: PBM binding z-score (relative to random genomic background probes); higher = stronger binding; sequences stand for … in GC…GCGATTGACAGCGTAGAATGAAGG
# Experimental: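 Protein-binding microarray (Agilent 4x180K custom design, double-stranded 60-nt probes: 5' GC cap, 34-nt variable region, 24-nt constant primer region; full probe sequence given). Purified or IVT nuclear receptor:RXRα heterodimers (3:1 NR:RXRα, mostly 270:90 nM) or homodimers were incubated for 1 h in PBS with 2% milk and no ligand, then detected with Alexa488 antibodies. Fluorescence from o1-orientation probes (~5 replicates averaged) was converted to z-scores against 500 random hg19 background probes. Variable regions are seed direct-repeat (DR0–DR5) sites, all their single-nucleotide variants and half-site ablations.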
row,Sequence,PBM binding z-score
1,CCTATTAATTGACCATAAGGGCAACCGAAGCTCG,0.371
2,ATCGAAAGGTCGAGGTGAGTAAAGAGAAAGGGAA,2.25
3,GCTCGGAGAACAAGGTCAGAGCTTTGTCCGTAGA,1.5
4,TCATATAGGTAAAAGGCGAAAGTCGGTGTGGTAA,0.679
5,ATCTCTAGGTAAGACTCAGTTCAGTGCAGAACGC,0.866
6,GCTCGTAGATCAAGGTTAAGAAAGACTAAGCTAA,-0.0501
7,AGAATGAGGTTATACGTAGAGCAGGGAAGAAAGT,1.23
8,ACTAGCAGGCCAAGGGTAACTCAAGATTAGTCCG,-0.166
9,ATCTCTAGGAAAAAGTTCAGTGAATCCCGAGGAT,0.44
10,CCTATTAGTTGACCATAAGAGCAACCGAAGCTCG,1.06
11,TAGAGTAGGTTACCAATGGGGCATTCAGCTTTCT,0.34
12,CGTCCAAGGTCAAAGCTAGGTCAGTGAAAGCATT,5.25
13,TCTCGGAGGACACGAAGGTGAGAGCTTTCCAGAG,-0.377
14,ATCTCTAGGTAAGACTCAGTTCAGGGAAGAACGC,1.06
15,AATACAGGGCCATCGTAGGCCAGAGTACGCACAG,-0.126
16,GCTAGTAGATCAAGGTTAAGAAAGACTAAGCTAA,-0.00199
17,CTACAAAGGTGAACAAGGTCGTTGATTACTATTC,6.38
18,TCTAGTTGGTCAAAGGTCACACACTCGAAATGCG,5.37
19,ATACCAAGGTGATCGTGAGGTCTTTGATACTAAC,0.526
20,TCATCTAGGTAAAAGGTGAAAGTCGGTGTGGTAA,1.5

row,Sequence,PBM binding z-score
1,GCATATAGGTAATACCAGGTGAAAGTCCGATTGT,-0.00851
2,ACTAGCAGGCCAAGTTTGGGACACTCAAACAAAG,-0.55
3,ACAGACAGGTGATGAAGGTAACTAAGGCTATCAT,0.295
4,AGTCAAAGTTCAGGACGAGGGAACGTAAAGCACG,2.05
5,GATACAGGGTCAGCGAGAGGCCAGAGTATGGAAA,3.67
6,CCTTACGGGTTACGAGGTTATAGCACGACGAGCG,2.36
7,AGCTCTAGGTAACCAAGTTCAGTGAATGCCGAAC,3.88
8,CCTACTGGGCCAAAGATCATTGATTCCAATGCTC,-0.31
9,AGAATGAGGTTACCGAAGATCAGGGAAACGCTTG,1.53
10,AGTCAAAGTTCACTGGGTAACGTAAGATTCAGCT,4.34
11,AGAATCAGGTTAAGATCAGGGAAACAGAATACAT,0.3
12,CTTTACGGGTCACGAGGTTATAGCACGACGAGCG,5.31
13,TCGAGTAGGTTAGTCGGGGCATTCAGCCAACATA,2.07
14,AGTCAAAGTTAATCTAGGTAACGTAAGATATGCT,-0.0868
15,CGAACTAGGTCAAGGACTGTGAATCTCCGCACGC,1.17
16,TCATATAGGTAAAAGGTGCAAGTCGGTGTGGTAA,1.09
17,CGTCCAAGGTCAGCAGGTCAGCGAAAGCGACGTG,4.26
18,AGGATGAGGTTATTAAGATCAGGGAATTGCGGTC,2.66
19,CCGACTGGGGCAGAAAGTTTACCATACCATCCGG,0.484
20,GCAGACAGGTGAAATGCAGGTAACTCAGGGTGGC,-0.417
